Measured values published in PubChem BioAssay (Tox21).
Records with an inconclusive call do not appear. Entries that show only a call come without a potency. A number with no mark means an inactive call. Active and inactive are the calls of the source. Calls come from the whole dose curve; as a rule, active = well fitted cell-killing curve with a large enough effect in the repeat runs; inconclusive = weak or mixed curves, or effect the other way; inactive = flat fitted curve, though single readings scatter.

Columns and labels:
[1] = cAMP Responsive Elements (CRE) small molecule antagonists, cell-based qHTS assay: qHTS cell viability counter screen (AID 2060913); note: nearly all actives have a fitted effect of over 40% in size
How it was run: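 Cytotoxicity read in the same wells as the CRE-bla HEK293T antagonist assay: after 3 h compound with 0.25 uM NKH477 final and 2 h beta-lactamase substrate, CellTiter-Glo luminescence measured.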

[2] = cAMP Responsive Elements (CRE) small molecule agonists, cell-based qHTS assay: qHTS cell viability counter screen (AID 2060914);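 note: viability read after 3 h of compound exposure; nearly all actives have a fitted effect of over 50% in size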
How it was run: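 CRE-bla HEK 293T cells, plated 18 h at 37 °C, were exposed to compounds for 3 h at 37 °C/5% CO2. Viability was then measured in the same wells by CellTiter-Glo luminescence after 30 min at room temperature.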
Potency is the fitted concentration of half-maximal effect.

Compound | Potency [1] | Potency [2]
CCN(CCCc1ccccc1)CCCc1ccccc1 | inactive | inactive
c1cc2c3c(c1)ccc1cccc(c13)C2 | inactive | inactive
CCCCCCC(=O)OCC | inactive | inactive
O=S(=O)(O)c1ccc2cc(O)c(S(=O)(=O)O)cc2c1 | inactive | inactive
CCCCN(CCCC)CCCC | inactive | inactive
CC(=O)c1ccc(C)cc1 | inactive | inactive
CCc1cccc(CC)c1N(COC)C(=O)CS(=O)(=O)O | inactive | inactive
CCc1ccccc1CC | inactive | inactive
CC(N)CCCC(C)(C)O (configuration not stated) | inactive | inactive
Oc1ccc(C2CNCCc3c2cc(O)c(O)c3Cl)cc1 (configuration not stated) | inactive | inactive
Cc1ccc2n[nH]nc2c1 | inactive | inactive
Cc1nnc(C(=O)NC(C)(C)c2nc(C(=O)NCc3ccc(F)cc3)c(O)c(=O)n2C)o1 | inactive | inactive
CN1C(=O)CC(C)(c2ccccc2)C1=O (configuration not stated) | inactive | inactive
O=S(=O)(O)NC1CCCCC1 | inactive | inactive
CCCCCCCCCCCCCOP(=O)(O)O | inactive | inactive
CO[Si](C)(C)OC | inactive | inactive
CCCCC(CC)(CO)CO | inactive | inactive
CN1CCC[C@@H]1c1cccnc1 | inactive | inactive
COc1cc(-c2nc(NC(=O)c3cc4cc(C)cc(C)c4n3CC(=O)O)sc2CCC2CCCCC2)c(OC)cc1Cl | 25 µM (active) | 25 µM (active)

Compound | Potency [1] | Potency [2]
COC(=O)/C=C\C(=O)O | inactive | inactive
COc1cc(O)cc(O)c1 | inactive | inactive
Cc1ccc(S(=O)(=O)Oc2ccc(N=Nc3ccc(-c4ccc(N=Nc5c(O)ccc6cc(S(=O)(=O)O)cc(S(=O)(=O)O)c56)c(C)c4)cc3C)cc2)cc1 | inactive | inactive
COCCOc1cc2cc(C(=O)NC3CCN(C(C)C)CC3)n(CC(=O)Nc3ccc(Cl)cn3)c2cn1 | inactive | inactive
CN1C[C@H]2c3ccccc3Oc3ccc(Cl)cc3[C@@H]2C1 | inactive | inactive
COc1nc(C)nc(N)n1 | inactive | inactive
N=c1ccn2c(n1)O[C@H]1[C@H](O)[C@@H](CO)O[C@H]12 | inactive | inactive
CN=C(NC#N)NCCSCc1csc(N=C(N)N)n1 | inactive | inactive
N#Cc1ccc(C/C(=N/NC(=O)Nc2ccc(OC(F)(F)F)cc2)c2cccc(C(F)(F)F)c2)cc1 | inactive | inactive
Cc1cccc2c1cc1ccc3cccc4ccc2c1c34 | inactive | inactive
O=C1c2ccccc2C(=O)c2cc(O)ccc21 | inactive | inactive
CCCCCC1CCC(=O)O1 (configuration not stated) | inactive | inactive
[O-]/[N+](=N\O)c1ccccc1 | inactive | inactive
CCCC1CCOC(C)S1 (configuration not stated) | inactive | inactive
O=C1NC(=O)c2cc([N+](=O)[O-])ccc21 | inactive | inactive
CCCCC(C=O)CC (configuration not stated) | inactive | inactive
CCCCCCCC | inactive | inactive
CC[N+](CC)(CC(=O)Nc1c(C)cccc1C)Cc1ccccc1 | inactive | inactive
O=C(CO)[C@@H](O)[C@H](O)[C@@H](O)CO | inactive | inactive

Compound | Potency [1] | Potency [2]
Cc1cccc(C(=O)O)c1 | inactive | inactive
CC(C)CCCCCOC(=O)CCS | inactive | inactive
CCCC(=O)OC/C=C(\C)CCC=C(C)C | inactive | inactive
CO/N=C(/C(=O)N[C@@H]1C(=O)N2C(C(=O)OCOC(=O)C(C)(C)C)=C(C)CS[C@H]12)c1csc(N)n1 | inactive | inactive
CCCCC(CC)COP(=O)(O)O (configuration not stated) | inactive | inactive
Nc1ccc(N=Nc2ccc(N)cc2)cc1 | inactive | inactive
O=C(O)c1ccc(O)c(O)c1 | inactive | inactive
CN(C)[C@@H]1C(=O)C(C(N)=O)=C(O)[C@@]2(O)C(=O)C3=C(O)c4c(O)ccc(Cl)c4[C@@H](O)[C@H]3C[C@@H]12 | inactive | inactive
O=C(Nc1cccc(Cl)c1)OCC#CCCl | inactive | inactive
CCCOC(OCCC)OCCC | inactive | inactive
C[C@@H](O[C@H]1OCCN(Cc2n[nH]c(=O)[nH]2)[C@H]1c1ccc(F)cc1)c1cc(C(F)(F)F)cc(C(F)(F)F)c1 | inactive | inactive
CC(=O)O[C@@H]1C[C@@H]2CC[C@@]1(C)C2(C)C | inactive | inactive
CCCCCCCCCCCCCc1ccccc1 | inactive | inactive
CCc1nn(CCCN2CCN(c3cccc(Cl)c3)CC2)c(=O)n1CCOc1ccccc1 | inactive | inactive
COCCOCCOCCOCCOC | inactive | inactive
CC/C=C\CCOC(=O)C(C)C | inactive | inactive
Cc1ccc([N+](=O)[O-])cc1Cl | inactive | inactive
CCCC(=O)O | inactive | inactive
